Source: the supplement of paper PMC10127200
Structures can show the parent of a compound that is named as a salt.

Experiments:
Assay in all cases: Euclidean distance of Cell Painting phenotypic profile (signed KS, 77 features) to DMSO centroid (dimensionless distance); 5 or 10 uM (library dependent); higher = stronger phenotypic change vs DMSO (phenoactivity)
Conditions in all cases: 48 h
786-O = test system: 786-O
How it was run: (§1)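 Five cancer lines, together with a healthy fibroblast line, received library compounds for 48 h at a library-dependent 10 or 5 uM and 0.1% DMSO final. Harmony then derived 77 features from confocal 20X images (9 fields/well) of the stained cells, scoring each as a signed Kolmogorov-Smirnov statistic against same-plate vehicle wells. After plate-position correction, correlation weighting and replicate averaging at the top dose, phenoactivity was taken as each profile's Euclidean distance to the median vehicle profile.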

A549 = test system: A549
How it was run: as §1

FB = test system: FB
How it was run: as §1

HEPG2 = test system: HEPG2
How it was run: as §1

OVCAR4 = test system: OVCAR4
How it was run: as §1

DU145 = test system: DU145
How it was run: as §1

With `COC(=O)C[C@](O)(CCCC(C)(C)O)C(=O)O[C@@H]1C(OC)=C[C@]23CCCN2CCc2cc4c(cc2[C@H]13)OCO4` [Homoharringtonine] the Euclidean distance (786-O) was 3.57, the Euclidean distance (A549) was 3.34 and the Euclidean distance (FB) was 4.13. For the same molecule, the Euclidean distance (HEPG2) was 3.18 and the Euclidean distance (OVCAR4) was 3.7.
`COc1ccc2c(c1)c(CC(=O)OCC(=O)O)c(C)n2C(=O)c1ccc(Cl)cc1` [Acemetacin] was tested, and the Euclidean distance (786-O) was 0.932, the Euclidean distance (A549) was 0.994 and the Euclidean distance (FB) was 1.09. The Euclidean distance (HEPG2) was 0.526 and the Euclidean distance (OVCAR4) was 1.57.
In the case of `CCc1cc2c(cc1N1CCC(N3CCOCC3)CC1)C(C)(C)c1[nH]c3cc(C#N)ccc3c1C2=O` [Alectinib hydrochloride], the Euclidean distance (786-O) is reported as 1.42, the Euclidean distance (A549) is reported as 2.36 and the Euclidean distance (FB) is reported as 1.91. It also gave an Euclidean distance (HEPG2) of 0.611 and an Euclidean distance (OVCAR4) of 1.42.
With `CC(CN(C)C)CN1c2ccccc2CCc2ccccc21` (stereo not given) [Trimipramine Maleate] the Euclidean distance (786-O) was 1.08, the Euclidean distance (A549) was 1.02 and the Euclidean distance (FB) was 1.91. It also gave an Euclidean distance (HEPG2) of 1.2 and an Euclidean distance (OVCAR4) of 1.57.
With `CC(C)(Cc1ccc2ccccc2c1)NC[C@@H](O)COc1cccc(Cl)c1C#N` the Euclidean distance (786-O) was 1.35, the Euclidean distance (A549) was 1.64 and the Euclidean distance (FB) was 1.06. It also gave an Euclidean distance (HEPG2) of 1.77 and an Euclidean distance (OVCAR4) of 1.45.
`CC(C)n1c(/C=C/C(O)CC(O)CC(=O)O)c(-c2ccc(F)cc2)c2ccccc21` (stereo not given) [Fluvastatin Sodium] was tested, and the Euclidean distance (786-O) was 3.02, the Euclidean distance (A549) was 2.4 and the Euclidean distance (FB) was 3.84. It also gave an Euclidean distance (HEPG2) of 1.86 and an Euclidean distance (OVCAR4) of 2.29.
For `Cc1cc(C)nc(NS(=O)(=O)c2ccc(N)cc2)n1` [Sulfamethazine], the Euclidean distance (786-O) was 1.04, the Euclidean distance (A549) was 0.914 and the Euclidean distance (FB) was 0.861. It also gave an Euclidean distance (HEPG2) of 0.849 and an Euclidean distance (OVCAR4) of 1.17.
For `O=C(NCCN1CCOCC1)c1ccc(Cl)cc1`, the Euclidean distance (786-O) was 1.01, the Euclidean distance (A549) was 1.34 and the Euclidean distance (FB) was 0.812. It also gave an Euclidean distance (HEPG2) of 0.538 and an Euclidean distance (OVCAR4) of 1.07.
For `CS(=O)(=O)c1cccc(CNc2nc(Nc3ccc4c(c3)CCC(=O)N4)ncc2C(F)(F)F)c1`, the Euclidean distance (786-O) was 3.16, the Euclidean distance (A549) was 2.6 and the Euclidean distance (DU145) was 3.07. It also gave an Euclidean distance (FB) of 3.24 and an Euclidean distance (OVCAR4) of 1.34.
Molecule `C[C@@H]1C(=O)O[C@H]2C[C@@]34[C@H]5C[C@@H](C(C)(C)C)[C@]36[C@@H](OC(=O)[C@@H]6O)O[C@@]4(C(=O)O5)[C@]21O` [Ginkgolide A] has an Euclidean distance (786-O) of 0.788, an Euclidean distance (A549) of 1.51 and an Euclidean distance (DU145) of 1.93. The Euclidean distance (FB) was 1.46 and the Euclidean distance (OVCAR4) was 1.21.
For `C=CC(=O)N1CC/C(=C\c2ccc(F)c([N+](=O)[O-])c2)C(=O)/C(=C/c2ccc(F)c([N+](=O)[O-])c2)C1`, the Euclidean distance (786-O) was 6.18, the Euclidean distance (A549) was 5.03 and the Euclidean distance (FB) was 5.74. It also gave an Euclidean distance (HEPG2) of 5.06 and an Euclidean distance (OVCAR4) of 6.21.
With `COC(=O)CCc1ccc(OCC(O)CNC(C)C)cc1` (stereo not given) [Esmolol HCl] the Euclidean distance (786-O) was 0.978, the Euclidean distance (A549) was 0.415 and the Euclidean distance (FB) was 0.525. For the same molecule, the Euclidean distance (HEPG2) was 0.386 and the Euclidean distance (OVCAR4) was 1.12.
Molecule `C[C@@H]1CN(c2c(F)c(N)c3c(=O)c(C(=O)O)cn(C4CC4)c3c2F)C[C@H](C)N1` [Sparfloxacin] has an Euclidean distance (786-O) of 0.878, an Euclidean distance (A549) of 1.28 and an Euclidean distance (FB) of 0.552. The Euclidean distance (HEPG2) was 0.632 and the Euclidean distance (OVCAR4) was 1.26.
`COc1cc(NS(=O)(=O)c2ccc(N)cc2)nc(OC)n1` [Sulphadimethoxine] gave an Euclidean distance (786-O) of 1.31, an Euclidean distance (A549) of 1.11 and an Euclidean distance (DU145) of 1.61. The Euclidean distance (FB) was 1.62 and the Euclidean distance (OVCAR4) was 1.44.
Molecule `CCc1ccc(Cc2ccc3c(c2)[C@]2(OC3)O[C@H](CO)[C@@H](O)[C@H](O)[C@H]2O)cc1` [Tofogliflozin(CSG 452)] has an Euclidean distance (786-O) of 1.15, an Euclidean distance (A549) of 1.03 and an Euclidean distance (FB) of 0.713. The Euclidean distance (HEPG2) was 0.386 and the Euclidean distance (OVCAR4) was 1.56.
In the case of `Nc1nc(N)nc(-c2cc(Cl)ccc2Cl)n1` [Irsogladine], the Euclidean distance (786-O) is reported as 1.09, the Euclidean distance (A549) is reported as 1.05 and the Euclidean distance (FB) is reported as 0.809. The Euclidean distance (HEPG2) was 0.613 and the Euclidean distance (OVCAR4) was 1.41.
`O=c1c(O)c(-c2ccc(O)cc2O)oc2cc(O)cc(O)c12` [Morin Hydrate] was tested, and the Euclidean distance (786-O) was 0.826, the Euclidean distance (A549) was 0.616 and the Euclidean distance (FB) was 0.68. It also gave an Euclidean distance (HEPG2) of 0.312 and an Euclidean distance (OVCAR4) of 1.06.
`CC1=C(C(=O)O)N2C(=O)[C@@H](NC(=O)[C@H](N)c3ccccc3)[C@H]2SC1` [Cephalexin] showed an Euclidean distance (786-O) of 1.16, an Euclidean distance (A549) of 1.01 and an Euclidean distance (FB) of 1.05. For the same molecule, the Euclidean distance (HEPG2) was 0.939 and the Euclidean distance (OVCAR4) was 1.1.
With `CNC(=O)c1cc(COc2nnc(Nc3ccc(Cl)cc3)c3ccoc23)ccn1` [Telatinib] the Euclidean distance (786-O) was 1.21, the Euclidean distance (A549) was 0.814 and the Euclidean distance (FB) was 2.01. It also gave an Euclidean distance (HEPG2) of 1.41 and an Euclidean distance (OVCAR4) of 1.74.
`COc1c2occc2cc2ccc(=O)oc12` [Methoxsalen] gave an Euclidean distance (786-O) of 0.745, an Euclidean distance (A549) of 0.658 and an Euclidean distance (FB) of 0.948. For the same molecule, the Euclidean distance (HEPG2) was 0.988 and the Euclidean distance (OVCAR4) was 1.08.
`O=c1[nH]nc2c3c(cccc13)N=C(CN1Cc3ccccc3C1)N2` was tested, and the Euclidean distance (786-O) was 0.985, the Euclidean distance (A549) was 1.29 and the Euclidean distance (FB) was 1.31. It also gave an Euclidean distance (HEPG2) of 2.35 and an Euclidean distance (OVCAR4) of 1.42.
